Among the test systems are HCT-15 colon; HT29 colon; SNB-75 CNS; SNB-19 CNS; U251 CNS; PC-3 prostate; SK-MEL-5 melanoma; LOX IMVI melanoma; SK-MEL-28 melanoma; SK-MEL-2 melanoma; EKVX NSCLC; UO-31 renal; TK-10 renal; ACHN renal; CAKI-1 renal; A498 renal; CCRF-CEM leukemia; MOLT-4 leukemia; UACC-62 melanoma; SN12C renal.
Holding throughout (experiment): NCI-60 one-dose screen, 48 h (100 = growth as untreated, 0 = no growth, -100 = all killed)
Conditions in all cases: 10 µM unless noted

Each structure is given as a SMILES string. The panel holds about 83,000 compounds, 20% with a hit somewhere; the sample as a whole holds those more often.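 Single-concentration screen, 48 h exposure, 96-well plates. Endpoint: percent growth. Below 10 = active.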 Unmarked numbers belong to inactive results. Activity calls are given as the source filed them.

Regarding `CC(C)c1ccc2c(c1)CC[C@H]1[C@](C)(C(=O)OCC#CCN3CCCC3)CCC[C@]21C`, the growth was 42.7% with HCT-15 colon; 36.8% in the assay with HT29 colon; 88.6% in the assay with SNB-75 CNS; 86.8% in the assay with SNB-19 CNS; 69.2% with U251 CNS; 61.9% in the assay with PC-3 prostate. Besides, the growth in the assay with SK-MEL-5 melanoma was 64.7%; with LOX IMVI melanoma, 91.1%; with SK-MEL-28 melanoma, 76%; in the assay with SK-MEL-2 melanoma, 103%; with EKVX NSCLC it was 74.8%; with UO-31 renal, 60.7%. For the same molecule, the growth in the assay with TK-10 renal is 98.6%; in the assay on ACHN renal, 86.2%; in the assay with CAKI-1 renal, 94.5%; with A498 renal it was 105%; with CCRF-CEM leukemia it was 6.39% (active); with MOLT-4 leukemia, 72.7%.
`S=c1ccnc[nH]1`: the growth in the assay with HCT-15 colon is 103%; with HT29 colon, 110%; with SNB-75 CNS it was 120%; in the assay with U251 CNS, 102%; in the assay on PC-3 prostate, 100%; in the assay on SK-MEL-5 melanoma, 109%. The growth in the assay with UACC-62 melanoma was 102%; with LOX IMVI melanoma, 96.5%; with SK-MEL-28 melanoma, 144%; with SK-MEL-2 melanoma, 96.6%; in the assay on EKVX NSCLC it was 118%; with SN12C renal, 96.8%. The growth is 82.5% with UO-31 renal; 127% in the assay on TK-10 renal; 99.4% with ACHN renal; 104% with CAKI-1 renal; 112% in the assay on A498 renal; 123% in the assay on CCRF-CEM leukemia. Moreover, the growth in the assay on MOLT-4 leukemia is 107%.
As to `CC(=O)c1c(Nc2cccc(F)c2)[nH]c2c(Cl)cc(Cl)c(Cl)c2c1=O`, the growth in the assay on HCT-15 colon is 8.24% (active); with HT29 colon, 4.86% (active); with SNB-75 CNS it was -9.54% (active); in the assay on U251 CNS, 3.22% (active); with PC-3 prostate, 10.3%; in the assay with SK-MEL-5 melanoma, -68.7% (active). Further, the growth in the assay with UACC-62 melanoma was -18.7% (active); with LOX IMVI melanoma, 9.99% (active); with SK-MEL-28 melanoma, 5.27% (active); in the assay on SK-MEL-2 melanoma, -37.5% (active); with EKVX NSCLC, 10.8%; in the assay with SN12C renal, -0.0775% (active). For the same molecule, the growth is 6.24% (active) in the assay on UO-31 renal; 12.5% with TK-10 renal; 2.02% (active) in the assay on ACHN renal; -5.89% (active) in the assay with CAKI-1 renal; -41.6% (active) with A498 renal; 8.65% (active) in the assay on CCRF-CEM leukemia. In addition, the growth with MOLT-4 leukemia was 4.94% (active).
As for `C/C=C1/CN(CCCCC)CC[C@H]1C(=O)c1cc2ccccc2[nH]1`, the growth is 87% with HCT-15 colon; 75.7% in the assay on HT29 colon; 76.4% in the assay with SNB-75 CNS; 98.1% with U251 CNS; 85.8% in the assay with PC-3 prostate; 87.9% in the assay on SK-MEL-5 melanoma. The growth in the assay on UACC-62 melanoma is 95%; in the assay on LOX IMVI melanoma it was 90.1%; in the assay with SK-MEL-28 melanoma, 111%; with SK-MEL-2 melanoma, 118%; with EKVX NSCLC, 94.1%; in the assay with SN12C renal, 86.1%. Besides, the growth in the assay on UO-31 renal was 50.7%; in the assay on TK-10 renal, 120%; in the assay on ACHN renal, 96.1%; in the assay on CAKI-1 renal it was 87.6%; with A498 renal, 88.9%; in the assay on CCRF-CEM leukemia, 96.8%. For the same molecule, the growth in the assay with MOLT-4 leukemia was 86.1%.
Take `COc1ccc(CN2C(=O)OC(C)(COC(C)=O)C2=O)cc1` (stereo not drawn): the growth was 102% with HCT-15 colon; 107% with HT29 colon; 100% with SNB-75 CNS; 102% in the assay on SNB-19 CNS; 104% with U251 CNS; 101% in the assay with PC-3 prostate. In addition, the growth in the assay on SK-MEL-5 melanoma is 101%; with LOX IMVI melanoma, 100%; in the assay on SK-MEL-28 melanoma it was 101%; in the assay on SK-MEL-2 melanoma, 111%; with EKVX NSCLC, 107%; in the assay with UO-31 renal, 95%. Also, the growth in the assay with TK-10 renal was 104%; in the assay with ACHN renal it was 102%; in the assay with CAKI-1 renal, 94.8%; in the assay on A498 renal it was 103%; in the assay on CCRF-CEM leukemia, 99.5%; with MOLT-4 leukemia, 95.6%.
On to `C=C(C)[C@@H]1CC[C@]2(C(=O)N3CCN(C)CC3)CC[C@]3(C)[C@H](CC[C@@H]4[C@@](C)(CCC(=O)O)[C@H](C(=C)C)CC[C@]43C)[C@@H]12`, for which the growth in the assay with HCT-15 colon was 82.5%; in the assay on HT29 colon it was 78%; in the assay on SNB-75 CNS it was 76%; in the assay on SNB-19 CNS, 93.6%; with U251 CNS it was 79.7%; in the assay with PC-3 prostate it was 55.4%. Further, the growth is 82.7% in the assay on SK-MEL-5 melanoma; 92.5% in the assay on LOX IMVI melanoma; 99% with SK-MEL-28 melanoma; 92.2% in the assay with SK-MEL-2 melanoma; 86% in the assay on EKVX NSCLC; 85.9% with SN12C renal. In addition, the growth is 50.5% in the assay on UO-31 renal; 94.3% with TK-10 renal; 82.8% in the assay on ACHN renal; 63.1% in the assay with CAKI-1 renal; 70.7% in the assay on CCRF-CEM leukemia; 61.2% in the assay with MOLT-4 leukemia.
On to `Cc1ccc(C(=O)c2ccc(CC(=O)N/N=C/c3cccc(O)c3O)n2C)cc1`, for which the growth is 15.7% with HCT-15 colon; 86.7% in the assay with HT29 colon; 25.4% in the assay on SNB-75 CNS; 26% in the assay on U251 CNS; 59.2% with PC-3 prostate; 34.6% with SK-MEL-5 melanoma. In addition, the growth with UACC-62 melanoma was 39.1%; in the assay on LOX IMVI melanoma, 17.3%; in the assay with SK-MEL-28 melanoma it was 80%; in the assay on SK-MEL-2 melanoma, 95.3%; in the assay with EKVX NSCLC, 58.8%; in the assay on SN12C renal, 46.8%. Moreover, the growth in the assay on UO-31 renal was 14.2%; with TK-10 renal, 38.8%; with ACHN renal it was 13.5%; in the assay with CAKI-1 renal it was 37.3%; in the assay with A498 renal it was 93.3%; with CCRF-CEM leukemia, 13.1%. In the assay with MOLT-4 leukemia, the growth is 11.2%.
For the molecule `COc1ccc2c(c1)C(C)Cc1c(ncnc1-n1cnc3cc(C)ccc31)N2C` (stereo not drawn), the growth is 13.2% in the assay with HCT-15 colon; 5.82% (active) with HT29 colon; 63.3% with SNB-75 CNS; 33.5% in the assay on SNB-19 CNS; 18.5% with U251 CNS; 24.7% in the assay with PC-3 prostate. Further, the growth in the assay with SK-MEL-5 melanoma is -14.1% (active); in the assay with LOX IMVI melanoma, 21.9%; in the assay on SK-MEL-28 melanoma, 64.3%; in the assay with SK-MEL-2 melanoma, 47.4%; with EKVX NSCLC it was 40.3%; with SN12C renal it was 30.1%. Further, the growth in the assay with UO-31 renal was 43.5%; with TK-10 renal, 53.6%; with ACHN renal, 29%; with CAKI-1 renal, 23.2%; in the assay with CCRF-CEM leukemia, 7.96% (active); with MOLT-4 leukemia, 11%.

(Values after PubChem BioAssay (NCI).)
